Reference: ChEMBL document CHEMBL4513216, “Probing the Open Global Health Chemical Diversity Library for Multistage-Active Starting Points for Next-Generation Antimalarials” (ACS Infect Dis, 2020)
The campaign covered roughly 69,000 compounds. About 8,600 (12%) showed an effect of 50% or more. The full list was thinned out, with strong results kept by preference.

system: Plasmodium berghei; assay: Screen against P. berghei liver stage (PbLuc), transformed with Luciferase, at 10uM; type: functional, HepG2; details: tested at 10 uM

Row | SMILES | INHIBITION [%]
1 | Cc1cc(CN2CCC(c3cc(Cc4ccccc4)n[nH]3)CC2)[nH]n1 | 30.9
2 | CCC(O)CN1CCN(C(=O)c2cccc(CC#N)c2)CC1 (centres undefined) | -12.2
3 | Cc1nc(C2CCCN2CCCS(=O)(=O)N(C)C)no1 (centres undefined) | 54.3
4 | CN(C)CC1CN(Cc2nc(-c3cccnc3)no2)CCO1 (centres undefined) | -50.5
5 | Cc1nn(C)c(C)c1C(=O)NCc1ccnc(OCC(F)(F)F)c1 | 13.765
6 | Cc1cc(C)n(CC(C)NC(=O)NCc2c(C)cc(C)[nH]c2=O)n1 (centres undefined) | 50.8
7 | c1ccc(-c2nnc3sc(CCN4CCCCCC4)nn23)cc1 | 30.8
8 | CC(=O)N1CCN(CCNC(=O)c2nc3ccccc3c(=O)[nH]2)CC1 | -96.2
9 | CC(C)C(Sc1nncn1C1CC1)C(=O)NCc1cccnc1 (centres undefined) | -38
10 | Cc1n[nH]c(C)c1Sc1ccccc1NC(=O)CN1CCCC1 | 3.17
11 | OCCNc1cc(-c2nccnc2N2CCCC2)c2cc[nH]c2n1 | 37.7
12 | O=C(Cc1ccc(O)c(Cl)c1)N1CCCCC1CCn1cccn1 (centres undefined) | 60.1
13 | CN1CCCC1c1cc2cccnc2n1Cc1ccc(F)cc1 (centres undefined) | 30.85
14 | Cc1cc(CC(C)NC(=O)c2n[nH]c3c2CCC3)n[nH]1 (centres undefined) | -56.2
15 | CC[C@H](C)[C@H](N)C(=O)Nc1nc(-c2cnc(N(C)C)nc2)cs1 | 21.9
16 | O=C(COCC(F)(F)C(F)F)N1CCC2(CCCN(CC3CC3)C2=O)C1 (centres undefined) | 27.8
17 | O=C1N(c2ccsc2)CCC12CCCN(Cc1cccnc1)C2 (centres undefined) | -18.2
18 | Cc1ncsc1CNC(=O)N(Cc1ccccc1)CC(C)(C)O | 47.4
19 | CC(C)c1nccn1-c1cccc(C2CCN(C)CC2)n1 | 58
20 | CSc1cccc(CN(C)C(=O)c2cccc(C3CCCNC3)c2)c1 (centres undefined) | 60.4
21 | COc1ccc(CNC(=O)NC(C)(C(=O)O)c2ccco2)cc1F (centres undefined) | 53.9
22 | Cc1cc(NC(=O)c2ccc(F)cc2F)n(C)n1 | 29.3

Row | SMILES | INHIBITION [%]
23 | CCOc1ccccc1OC1CCN(C(=O)c2[nH]nc(C)c2Br)CC1 | 2.97
24 | CC(C)CN1C[C@H]2CCN(Cc3cccnc3)CC[C@H]2S1(=O)=O | 42.1
25 | COCCN1CC[C@@H](OC)[C@@H]1Cc1ccccc1 | -34.7
26 | CC(OCC1CC1)C(=O)NCc1ccc(Cn2ccnc2)cc1 (centres undefined) | 30.1
27 | O=C(NCCN1CCOCC1)c1scnc1Cl | 23.7
28 | Cc1ncncc1C(=O)N1CCCC(n2ccnc2C)C1 (centres undefined) | -20.1
29 | COCCN1C(=O)CCC12CCCN(Cc1nccs1)CC2 (centres undefined) | 48.6
30 | Cc1cc(N2CCN(C(=O)c3cccnc3)CC2)nc(C)n1 | 6.26
31 | CN(C)CC(=O)N1CCC2(CC1)COC(COc1ccccn1)C2 (centres undefined) | 35.3
32 | CCN(C)S(=O)(=O)NCC(C)(O)c1ccsc1 (centres undefined) | 31.7
33 | CCO[C@@H]1CCN(c2ccc(C)nn2)[C@@H]1Cc1cnn(C)c1 | 24.8
34 | Cc1ccc2oc(C(=O)N3CCCC(n4cccn4)C3)cc2n1 (centres undefined) | -32.55
35 | O=C(c1cccc(-n2cccn2)c1)N1CCCOC(Cn2cccn2)C1 (centres undefined) | 0.891
36 | Cc1cccc(CN2CC[C@@H]3[C@@H]2CCN3C(=O)Cc2ccsc2)n1 | 63.8
37 | CNC(=O)N1CCc2cc(C(=O)N(C)C)c(NCC3CC3)nc2CC1 | -25
38 | CC(C)c1nc(CNc2ccc(CNS(C)(=O)=O)cc2)cs1 | -72.8
39 | CCc1nnc2n1CCN(Cc1csc(Cc3ccccc3)n1)C2 | 19.2
40 | O=C(NCC1COC2(CCOCC2)O1)c1csc(-c2cccc(Cl)c2)n1 (centres undefined) | 15.5
41 | O=C(O)CN(Cc1ccsc1)CC1CCCO1 (centres undefined) | 8.7
42 | Cc1ccc(N2CCC3(CC2)COCCN(c2nccs2)C3)nn1 | 6.72
43 | CCCNC(=O)c1[nH]nc(C2CC2)c1Br | -59.9
44 | COCCN1CCCCC12CC(=O)N(c1ccccc1OC)C2 (centres undefined) | 93.7

Row | SMILES | INHIBITION [%]
45 | CCOc1cc(CN(C)CC(=O)O)ccc1OC(F)F | 21
46 | Cc1nc(C2NC3(CCCC3)C(=O)N2CC2CC2)cs1 (centres undefined) | 47.7
47 | Cc1nnc(SCc2cc(=O)n3c4c(sc3n2)CCCC4)[nH]1 | 25.8
48 | CC(C)NCc1nc(-c2ccc3c(c2)OCO3)c[nH]1 | -40.5
49 | CC(=O)c1cn(CCC(=O)N[C@@H](CC(C)C)C(=O)O)c2ccccc12 | 11.9
50 | CCN(CC)Cc1cc(=O)n2c(n1)CN(C(=O)c1ccc[nH]1)CCC2 | 58.4
51 | CC(NC(=O)c1cc(-c2cccc(Cl)c2)no1)C(=O)N(C)C (centres undefined) | -21.6
52 | O=S(=O)(c1ccc2c(c1)OCCO2)N1CCc2ccccc2C1 | 57.6
53 | NC(=O)CCSCc1cc(Br)cc2cccnc12 | -57.1
54 | COC(=O)Cn1c(=O)cc(C(F)F)c2c(C)nn(CC(F)F)c21 | -12.975
55 | CCn1c(C)nnc1SCCNc1cc(N2CCOCC2)ncn1 | 14
56 | CN(C)CCN1C[C@@H]2CN(c3ccccc3)C[C@@H]2C1=O | 53.9
57 | CCCOc1ccccc1CCCNc1ncnc2oc(C)nc12 | 83.5
58 | CCC(=O)c1ccc(OCC(=O)NCC2CC(CC)=NO2)cc1 (centres undefined) | 52.6
59 | COC(C)Cc1nc(-c2cnn3c(C)cc(C)nc23)no1 (centres undefined) | 31.2
60 | O=C([C@@H]1C[C@@H]2CCN(Cc3ccoc3)C[C@H]2O1)N1CCCC1 | 26.7
61 | O=C(NC1CCC1)[C@@H]1CCO[C@@H]2CCN(CCc3ccccc3)C[C@H]21 | 53.5
62 | Cc1ccc(C(=O)N2CCN(Cc3cccs3)CC2)c(=O)[nH]1 | 3.865
63 | CC(=O)N1CCN(C(=O)c2cccc(OCc3cscn3)c2)CC1 | 1.82
64 | CC(=O)c1cccc(S(=O)(=O)NCc2cccnc2N(C)C)c1 | 42
65 | Cn1nc(CN2CCCC2)c2c1CN(CC1CC1)CC2 | 11.6
66 | O=C(O)C1(Cc2cc(-c3ccccc3F)no2)CCOCC1 | 21.9

Row | SMILES | INHIBITION [%]
67 | CCN(C(=O)CS(=O)(=O)c1cc(OC)c(OC)cc1C)C1CC1 | 33.7
68 | Cc1occc1C(=O)N1CCCC1c1ccc(C(=O)N2CCOCC2)s1 (centres undefined) | -60.2
69 | Cn1c(N2CCOCC2)nc2cc(C(=O)NCC(F)(F)F)ccc21 | 20.9
70 | CCn1cc(NC(=O)c2cccc(CN3C[C@@H](C)O[C@@H](C)C3)c2)nn1 | 81.3
71 | CN1CCN(C2CCN(Cc3noc(C(C)(C)C)n3)CC2)C1=O | -21.5
72 | O=C(CCN1CCCC1c1cccc(F)c1)N1CCc2sccc2C1 (centres undefined) | 9.54
73 | CN(C)c1cc(C(=O)N2CCCCCC2)ccn1 | 5.308
74 | CC(C)N1CCN(C(=O)Nc2cnc3c(cnn3C(C)C)c2)CC1 | 27.6
75 | Cc1nc(CN2CC3(CCN(c4ncc(F)cn4)C3)CC2=O)cs1 (centres undefined) | -30
76 | CC(=O)Nc1cccc2c1ccn2CC(=O)Nc1nc[nH]n1 | 21.5
77 | CN(Cc1ccccn1)C1CCC[C@@H]2CN(CC3CC3)C[C@H]12 (some centres undefined) | 22.2
78 | Cc1ccc(CN2CCC3(CCCN(Cc4ccc(F)c(F)c4)C3)C2)o1 (centres undefined) | 54.7
79 | O=C(c1cn[nH]c1)N1CCC2(CCCN(Cc3ccc(F)c(F)c3)C2)C1 (centres undefined) | 25.8
80 | CCCC(NC(=O)c1ccc(C)cc1C)c1nnn[nH]1 (centres undefined) | 43.1
81 | Cc1csc(Nc2cc(C3CCCCN3C)nc(C)n2)n1 (centres undefined) | 16.5
82 | NC(=O)Cn1cc(NC(=O)N2CCCCCC2)cn1 | 2.5
83 | COc1cc(F)c(NCc2nc3ccccc3n2C)cc1OC | 59.8
84 | CCCc1ncc(C(=O)N2CCOc3ncccc32)s1 | 63.8
85 | Cc1cc(C(=O)N2CCn3c(COCC4CCCC4)cnc3C2C)on1 (centres undefined) | 37.3
86 | Cc1cc(N2CCc3cncnc3C2)n2nc(C(F)(F)F)nc2n1 | 50.8
87 | Oc1cc(CN2CCCCC2c2cccnc2)nc2c(F)cccc12 (centres undefined) | 54.4
88 | Cc1csc(N2CCCN(C(=O)c3c(C)noc3C)CC2)n1 | -19.6

Row | SMILES | INHIBITION [%]
89 | Cc1nn(C)c(N2CCOCC2)c1CNC1CCc2ccccc2C1 (centres undefined) | 35.7
90 | CCN(CC)CCNc1nc(C(C)C)nc2c(C)nn(CC)c12 | 44.9
91 | Cc1noc(Cl)c1CC(=O)N1CCC(Nc2cccnn2)CC1 | 18.04
92 | CSCc1cc(F)ccc1CNC(=O)N1CCCC(CO)C1 (centres undefined) | 78.3
93 | O=C(C1CCN(c2cccnn2)C1)N1CCOCC1 (centres undefined) | 18.3
94 | Cc1cc(F)ccc1CNCc1cccc(C(=O)N2CCCC2)c1 | 7.67
95 | CCC(=O)N1CCC(c2ncncc2C)CC1 | 21.1
96 | COc1ccc2oc(C(C)NC(=O)NCC(C)(C)C(N)=O)c(C)c2c1 (centres undefined) | 42.3
97 | CN(C(=O)c1cccc(C#N)c1)c1nnc(C2CCOC2)s1 (centres undefined) | 24.45
98 | CC(C)(C)c1cnc(CNc2cccc(Cn3cnnc3)c2)o1 | -17.6
99 | Cc1nc(O)ccc1C(=O)NCc1ncoc1C | -17.3
100 | O=C(NCc1ccccc1OCC1CC1)C1CCOC1 (centres undefined) | 56.5
101 | COCc1n[nH]c2c1CN(C(=O)c1ccncc1)C2 | 21.6
102 | Cc1csc2nc3n(c(=O)c12)CCN(Cc1ccccn1)CC3 | 1.5
103 | Cc1ccc(-n2nnc(C(=O)O)c2C)c(C)c1 | 14.2
104 | Cn1cc(NC(=O)c2cccc3cccnc23)ccc1=O | -10.8
105 | O=C(NCCCO)c1cc(-c2ccc3c(c2)CCO3)n[nH]1 | -49.2
106 | CCc1n[nH]c(C2CN(C(=O)c3cc(C4CC4)on3)CCO2)n1 (centres undefined) | -3.58
107 | Cn1nc(Cn2ccnc2)c2c1CN(c1ncccn1)C2 | 3.88
108 | COCCN1C(=O)CCC12CCCN(Cc1ccccc1F)C2 (centres undefined) | 44.5
109 | O=C(CCc1ccccn1)NC1CCN(c2cccc(Cl)c2)C1 (centres undefined) | 46.4
